According to PubChem BioAssay AID651820 (National Center for Advancing Translational Sciences (NCATS), 2012):
Screen size: about 340,000 compounds; about 12,000 (3.5%) were called active. A call without a number means that no potency is given here. About 18% were inconclusive and are not listed. The sample holds actives, similar compounds and a random draw of the others, so the mix is not that of the screen. The call rests on the fitted dose curve; in most records, active means well fitted inhibition curve with a large enough effect; inconclusive means small, poorly fitted or top-dose-only effect, or another doubt; inactive means no such curve, though single readings can be large or run the other way. Some compounds were tested as several samples or in several runs, with calls that do not always agree.

assay: qHTS Assay for Inhibitors of Hepatitis C Virus (HCV); details: Huh7.5.1 HCVcc-Cre infection, luciferase reporter, 44 h; series mostly up to 41.8 µM
Outline: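 Reporter virus HCVcc-Cre (~0.5 moi) infects cells exposed to compound; seeding density 1,000 cells/well with 4 h settling beforehand. Luminescence, 15 sec read, taken 44 h post-infection following a 15 min RT substrate incubation.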
Potency means the concentration at half of the fitted maximal effect.

Row | SMILES | Potency | activity change, negative = inhibition
1 | S=c1ccc2ccccc2[nH]1 | inactive | –
2 | COc1ccc(/C=C/C(=O)OCC(=O)N2CCN(S(=O)(=O)c3ccc(C)cc3C)CC2)cc1OC | inactive | –
3 | O=C(NCc1ccccc1)c1ccc(S(=O)(=O)Nc2cccc(C(F)(F)F)c2)cc1 | inactive | –
4 | CC(=O)Nc1ccc(S(=O)(=O)Nc2nc(-c3ccc(C(C)(C)C)cc3)cs2)cc1 | inactive | –
5 | CN(C)S(=O)(=O)c1cccc(NC(=O)COc2ccc3ccccc3c2)c1 | 22.4 µM (active) | –
6 | COC1=NC2=NCCN2C(OC)=N1 | inactive | –
7 | COc1ccc(-c2c(C#Cc3ccccc3)c3ccccc3n2C)cc1 | inactive | –
8 | c1ccc(Cc2ccc(OCCn3ccnc3)cc2)cc1 | 12.6 µM (active) | –
9 | CC(=O)Nc1ccc(-c2csc(NC=C3C(=O)OC(C)(C)OC3=O)n2)cc1 | inactive | –
10 | Cc1ccc(S(=O)(=O)N2CCOCC2)cc1C(=O)Nc1ccccc1N1CCCC1 | inactive | –
11 | O=C(NNC(=S)NCc1ccccc1)c1ccc(OC(F)F)cc1 | inactive | –
12 | CCc1nnc(NS(=O)(=O)c2ccc(NC(=O)c3cccc(OC(F)(F)C(F)F)c3)cc2)s1 | inactive | –
13 | CN(C)CCCNC(=O)/C=C/c1ccc(OCc2c(F)cccc2Cl)cc1 | 2.82 µM (active) | –
14 | CCC(=O)NC(=S)Nc1ccc(NC(=O)c2ccco2)c(Cl)c1 | inactive | –
15 | CC(C)(C)N(CC#CCC(O)(c1ccccc1)C1CCCC1)CCO (stereo not drawn) | inactive | –
16 | Cc1cnc(NC(=O)CSc2c(Cl)cccc2Cl)s1 | inactive | –
17 | O=C(CSc1nc(-c2ccco2)cc(C(F)(F)F)n1)N1CCc2ccccc2C1 | 11.2 µM (active) | –
18 | O=C(NCCSc1ncc(-c2ccccc2)[nH]1)c1ccco1 | – | -7.56% [at 8.37 µM] (inactive)
19 | Cc1ccc(S(=O)(=O)NC(=O)Nc2nc(-c3ccc(F)c(F)c3)cs2)cc1 | inactive | –
20 | COCCCNC(=O)CSc1nc2ccc(N3CCOCC3)cc2c(=O)n1CCc1ccccc1 | inactive | –
21 | CN1CCc2c(sc3c2c(NCc2ccco2)nc2nnnn23)C1 | 10 µM (active) | –
22 | COc1ccccc1OCc1nc2ccccc2s1 | inactive | –

Row | SMILES | Potency | activity change, negative = inhibition
23 | CC(C)(CNC(=O)c1ccc(Cl)c(S(=O)(=O)N2CCc3ccccc3C2)c1)N1CCOCC1 | 7.08 µM (active) | –
24 | CCCCCCCN=C(C)c1ccccc1O | inactive | –
25 | CC(=O)c1cccc(-c2ccc(CN3C(CC(C)C)C(=O)N(Cc4cn(CC5CCCCC5)nn4)CCS3(=O)=O)cc2)c1 (stereo not drawn) | – | -21% [at 8.37 µM] (inactive)
26 | CCOC(=O)c1c(C)[nH]c(C)c1S(=O)(=O)N(C)CC(=O)Nc1ccccc1C | inactive | –
27 | COc1ccc(S(=O)(=O)N(C)C[C@H]2Oc3ccc(NS(=O)(=O)c4cccs4)cc3CC(=O)N([C@H](C)CO)C[C@H]2C)cc1 | inactive | –
28 | Oc1ccc(/C=N/Nc2nc(-c3ccccc3F)nc3ccccc23)c(O)c1 | 11.2 µM (active) | –
29 | COCOc1cc(O)c(C(=O)/C=C/c2ccc(OCOC)c(OCOC)c2)c(OCOC)c1 | 7.94 µM (active) | –
30 | CCCCn1c(SCc2ncc(-c3ccccc3)o2)nc2cc(S(N)(=O)=O)ccc21 | 6.31 µM (active) | –
31 | C=CC[C@@H](CC(=O)N[C@@H](CO)Cc1ccccc1)C(=O)N[C@H](COC(=O)[C@H](CC=C)CC(=O)OC(C)(C)C)Cc1ccccc1 | inactive | –
32 | CCN(CC)S(=O)(=O)c1ccc(Cl)c(C(=O)NC(C)C(c2cccs2)N2CCCC2)c1 (stereo not drawn) | 14.1 µM (active) | –
33 | CCn1nc(NC(=O)c2ccco2)c2cc3ccc(C)cc3nc21 | 10 µM (active) | –
34 | NC(N)=N/N=C/c1ccc(OCc2ccc(Cl)cc2Cl)cc1 | 11.2 µM (active) | –
35 | CCn1ccnc1CN(C)C(=O)c1cc(COc2ccc(-n3cncn3)cc2)on1 | inactive | –
36 | CCSc1nc2sc3c(c2c(=O)n1-c1ccc(C)cc1)CCN(C)C3 | inactive | –
37 | CCCCCC(O)c1cccc(OCc2ccc3ccccc3n2)c1 (stereo not drawn) | 14.1 µM (active) | 0.332% [at 8.37 µM] (inactive)
38 | O=S(=O)(O)c1cc2onnc2c2ccccc12 | inactive | –
39 | COc1ccc(C(=O)OCC(=O)N2CC(=O)Nc3ccccc32)cc1Br | inactive | –
40 | CN(C)c1ccc(CSc2ccccc2)cc1 | inactive | –
41 | O=[N+]([O-])c1cccc(C=NN=Cc2ccccc2O)c1 | inactive | –
42 | CC(=O)Nc1ccc(-c2csc(NC(=O)Nc3ccccc3)n2)cc1 | 10 µM (active) | –
43 | O=C(COC(=O)c1ccc(Br)o1)NC12CC3CC(CC(C3)C1)C2 | inactive | –
44 | CCCCNC(=O)N(O)C1N(/N=C/c2ccccc2O)C(=S)SC1(C)C (stereo not drawn) | 7.08 µM (active) | –

Row | SMILES | Potency | activity change, negative = inhibition
45 | CCN1CCc2c(C#N)c(NCc3ccccc3)nc(NCCO)c2C1 | inactive | –
46 | Cc1cc(N/N=C/c2ccccc2F)c2ccccc2n1 | inactive | –
47 | CCCCCCSc1ccc(-c2nc3ccc(Cl)cn3c2NCc2ccccc2)cc1 | inactive | –
48 | Cc1sc2c(c1C)c(=O)n(-c1ccccc1)c(=O)n2CC(=O)NCC1CCCO1 (stereo not drawn) | inactive | –
49 | Cc1ccc(COC(=O)CN2C(=O)NC3(CCCC3)C2=O)cc1 | inactive | –
50 | CCNC(=S)N(CCc1c(C)[nH]c2ccc(C)cc12)Cc1ccco1 | – | 1.39% [at 8.37 µM] (inactive)
51 | O=C(NCc1ccccc1Cl)C(=O)NCC1CCCN1S(=O)(=O)c1cccs1 (stereo not drawn) | inactive | –
52 | CCOC(=O)C1=C(C)N(C[C@@H]2CC[C@@H](Cc3ccc(-c4ccccc4)cc3)O2)C(=O)NC1c1ccc([N+](=O)[O-])cc1 (stereo partly drawn) | 11.2 µM (active) | –
53 | CC(OC(=O)c1ccc([N+](=O)[O-])cc1)C(=O)NCC1CCCCC1 (stereo not drawn) | inactive | –
54 | CC(C)(Oc1ccc(Cl)cc1)C(=O)OCC(=O)NCCc1ccc(S(N)(=O)=O)cc1 | inactive | –
55 | COC(=O)Cc1ccc(OC(=O)C2CCN(S(=O)(=O)c3ccc(OC)c(OC)c3)CC2)cc1 | inactive | –
56 | CCOc1ccc(Br)cc1S(=O)(=O)N1CCC(C(=O)O)CC1 | inactive | –
57 | CC(C)CN(C(=O)COC(=O)c1ccc(Cl)c(N)c1)c1c(N)n(Cc2ccccc2)c(=O)[nH]c1=O | inactive | –
58 | O=C(c1ccc2c(c1)C(=O)N(Cc1ccncc1)C2=O)N1CCN(S(=O)(=O)c2ccc(OC(F)(F)F)cc2)CC1 | inactive | –
59 | COc1ccc(C(=O)NCc2ccccc2C)cc1S(=O)(=O)NC1CCCC1 | inactive | –
60 | COc1ccc(CNC(=O)C(C)n2nc(C)c3c(C)n(-c4ccccc4)nc3c2=O)c(OC)c1 (stereo not drawn) | inactive | –
61 | COc1ccc(NC(=O)N(C)C[C@H]2Oc3ccc(NC(=O)C4CC4)cc3C(=O)N([C@H](C)CO)C[C@@H]2C)cc1 | inactive | –
62 | COc1ccc(CC(=O)Nc2ccccc2NC(=O)c2ccco2)cc1OC | inactive | –
63 | CCOC(=O)CCCN1CC(O)=C(c2nc3ccccc3s2)C1=N | inactive | –
64 | CC1O[C@H](OC2C(COC3OC(CO)C(O)[C@H](O)C3O)OC(OC3CC[C@]4(C)C(CC[C@@]5(C)[C@@H]4C=C[C@]46OC[C@@]7(CCC(C)(C)C[C@H]74)C(O)C[C@@]56C)C3(C)C)C(O)C2O)C(O)C(O)C1O (stereo partly drawn) | inactive | –
65 | O=C1OC[C@@H]2CCCN2C(=O)[C@H](CC(=O)N(CCO)Cc2ccccc2)C/C=C\CC[C@@H]1Cc1ccc(F)cc1 | inactive | –
66 | N#CCN(C(=O)COC(=O)C1CC2CCCC(C1)C2=O)c1ccccc1 (stereo not drawn) | inactive | –

Row | SMILES | Potency | activity change, negative = inhibition
67 | CCOC(=O)C(C)N(c1ccccc1Cl)S(C)(=O)=O (stereo not drawn) | inactive | –
68 | COc1ccc(-n2nnnc2SCc2nc(N)nc(N3CCOCC3)n2)cc1 | inactive | –
69 | O=C(NC1CCCC1)C1CCN(C(=O)Nc2cccc(Cl)c2)CC1 | inactive | –
70 | COc1ccc(S(=O)(=O)N2CCOC2CNC(=O)C(=O)NCc2ccncc2)cc1C (stereo not drawn) | inactive | –
71 | O=C(Nc1ccc(N2CCN(C(=O)c3ccccc3)CC2)c(Cl)c1)c1cccnc1 | 11.2 µM (active) | –
72 | COc1ccc(Br)cc1CN(C)C(=O)C1CC(=O)N(C2CCCC2)C1 (stereo not drawn) | inactive | –
73 | COCCN(C(=S)Nc1ccccc1OC)C1CCN(C(C)C)CC1 | inactive | –
74 | COc1cc(C(=O)NCc2ccncc2)cc(Br)c1OCc1ccccc1 | 10 µM (active) | –
75 | CCOc1ccc(/C=C(/C#N)c2nnc(N3CCOCC3)n2-c2ccccc2)cc1OC | inactive | –
76 | O=C(COC(=O)c1cc(S(=O)(=O)N2CCOCC2)ccc1Cl)NCCc1ccccc1 | inactive | –
77 | COc1cc(/C=N/NC(=O)c2cc(-c3ccccc3C)nc3ccccc23)cc(OC)c1O | inactive | –
78 | C/C(=N/OC(=O)c1c(-c2c(F)cccc2Cl)noc1C)c1cnccn1 | inactive | –
79 | COc1ccc(C(=O)COC(=O)C(O)c2ccccc2)c(OC)c1 (stereo not drawn) | inactive | –
80 | CCN(CC)S(=O)(=O)c1ccc(N(C)CCc2ccc(OC)c(OC)c2)nc1 | inactive | –
81 | CCN(CC)S(=O)(=O)c1ccc(Cl)c(NC(=O)c2ccncc2)c1 | inactive | –
82 | Cc1ccc(S(=O)(=O)N2CCCC(C(=O)N3CCN(C)CC3)C2)cc1 (stereo not drawn) | inactive | –
83 | COc1ccccc1Oc1nc(-c2cccnc2)nc2ccccc12 | inactive | –
84 | CCOC(=O)N1CCN(CC(=O)c2c(C)[nH]c3ccccc23)CC1 | inactive | –
85 | COc1ccccc1N(C)S(=O)(=O)c1ccc(C(=O)N2CCC(C(N)=O)CC2)cc1 | inactive | –
86 | CCOc1ncccc1C(=O)OCC(=O)c1c[nH]c2ccccc12 | inactive | –
87 | COc1ccc(C(=O)N(C)Cc2ccc(OC)c(OC)c2OC)cc1S(=O)(=O)N1CCOCC1 | inactive | –
88 | CN(C)c1nc(N)nc(CSc2ccccn2)n1 | inactive | –

Row | SMILES | Potency | activity change, negative = inhibition
89 | COc1ccc(CCOC2OC(CO)C(OC(=O)/C=C/c3ccc(O)c(OC)c3)C(O[C@H]3O[C@@H](C)[C@H](O)[C@@H](O)[C@H]3O)C2O)cc1O (stereo partly drawn) | inactive | –
90 | COc1ccc(CCN(C(=O)COc2ccccc2)c2nc(-c3ccccc3)cs2)cc1OC | inactive | –
91 | C[C@H]1COC(=O)[C@H](CC(=O)OC(C)(C)C)C/C=C\C[C@@H](CC(=O)N[C@H](CO)Cc2ccccc2)C(=O)N1 | inactive | –
92 | CCN(CC)CCCNC(=O)c1cn(C)c2ccc(S(=O)(=O)N(C)C3CCCCC3)cc2c1=O | inactive | –
93 | Cn1c(Cc2cccc3ccccc23)nnc1SCC(=O)N1CCN(c2cccc(Cl)c2)CC1 | 3.98 µM (active) | –
94 | Cc1ccc(CSc2ccc(S(=O)(=O)N3CCCCC3)cn2)cc1 | inactive | –
95 | O=C1c2ccccc2[C@@H]2C[C@@H](O)[C@H](Nc3ccccc3Cl)CCN12 | inactive | –
96 | CC(=O)c1ccc2c(c1)c1ccccc1n2CC(C)C | 2.51 µM (active) | –
97 | CCOc1ccc(NC(=O)CSc2nncn2C)cc1 | inactive | –
98 | O=C1CCC/C=C/C[C@@H](CC(=O)N(CCO)Cc2ccccc2)C(=O)NC[C@H](c2ccccc2)O1 | inactive | –
99 | Cc1ccc(S(=O)(=O)N2CCC(C(=O)OCC(=O)N(C)c3ccccc3)CC2)cc1C | inactive | –
100 | CN(C)C(CNC(=O)c1cccc(S(=O)(=O)Nc2ccc(Br)cc2)c1)c1ccco1 (stereo not drawn) | inactive | –
101 | CCOC(=O)[C@H]1[C@H]2COc3ccc(OC)cc3[C@@H]2N2C(=O)c3ccc(F)cc3NC(=O)[C@@]12C | inactive | –
102 | COc1ccc2[nH]c3c(=O)n(Cc4ccco4)cnc3c2c1 | inactive | –
103 | CN(CCNC(=O)c1cc2c(-c3ccccc3F)nn(C)c2s1)C1CCCCC1 | 12.6 µM (active) | –
104 | Cc1cc(NC(=O)CSc2nc3ccccc3n2CC(C)C)no1 | inactive | –
105 | COc1ccc(CNC2CCCCC2)cc1 | inactive | –
106 | CCSc1nsc(NC(=O)Nc2cccc(C(C)=O)c2)n1 | 11.2 µM (active) | –
107 | COc1ccc(-c2ccc(Nc3ccc(S(=O)(=O)N4CCCC4)cc3)nn2)cc1OC | 12.6 µM (active) | –
